Experimental data: PubChem BioAssay (Tox21)
Where “and” joins values, the source holds several entries; their conditions need not be identical. Identical values can stand only once. Records with an inconclusive call do not appear. Where a call stands in place of a potency, no number is given. Some structures have more than one record in an assay (separate samples or runs), and their calls can disagree. Calls of active or inactive are those of the source. Unless noted, calls come from the whole dose curve; as a rule, active = well fitted curve in the direction sought with a large enough effect in the repeat runs; inconclusive = weak or mixed curves; inactive = no such curve, though single readings can be large; an effect the other way counts as inactive or inconclusive.

Key:
[1] = qHTS assay to identify small molecule antagonists of the glucocorticoid receptor (GR) signaling pathway - cell viability counter screen (AID 720693); note: nearly all actives have a fitted effect of over 55% in size
[2] = qHTS assay for identifying genotoxic compounds that show differential cytotoxicity against isogenic chicken DT40 cell lines with known DNA damage response pathways - wild type cell line (AID 743012); note: nearly all actives have a fitted effect of over 60% in size; note: potency is the fitted concentration of half-maximal effect
Procedure, shortened: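 First, wild type DT40 cells were plated at 300 per well and equilibrated about 0.5 h at 37 C/5% CO2. Next, compounds in DMSO were added and exposure lasted 40 h. Finally, CellTiter-Glo was added for 30 min at room temperature and luminescence recorded.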

[3] = qHTS assay for identifying genotoxic compounds that show differential cytotoxicity against isogenic chicken DT40 cell lines with known DNA damage response pathways - Rev3 mutant cell line (AID 743014); note: nearly all actives have a fitted effect of over 55% in size; note: potency is the fitted concentration of half-maximal effect
[4] = qHTS assay for identifying genotoxic compounds that show differential cytotoxicity against isogenic chicken DT40 cell lines with known DNA damage response pathways - Rad54/Ku70 mutant cell line (AID 743015); note: nearly all actives have a fitted effect of over 60% in size; note: potency is the fitted concentration of half-maximal effect
[5] = qHTS assay to identify small molecule antagonists of the androgen receptor (AR) signaling pathway - cell viability counter screen (AID 743033; note: nearly all actives have a fitted effect of over 45% in size; note: potency is the fitted concentration of half-maximal effect)
[6] = biological target: Androgen receptor (Homo sapiens) (UniProt P10275); assay: qHTS assay to identify small molecule antagonists of the androgen receptor (AR) signaling pathway (AID 743035; active = well fitted inhibition curve with a large enough effect in the signal ratio in the repeat runs, not every such curve was filed as active; the % refers to the signal ratio)
Androgen receptor (Homo sapiens), sequence (P10275 whole entry, looked up): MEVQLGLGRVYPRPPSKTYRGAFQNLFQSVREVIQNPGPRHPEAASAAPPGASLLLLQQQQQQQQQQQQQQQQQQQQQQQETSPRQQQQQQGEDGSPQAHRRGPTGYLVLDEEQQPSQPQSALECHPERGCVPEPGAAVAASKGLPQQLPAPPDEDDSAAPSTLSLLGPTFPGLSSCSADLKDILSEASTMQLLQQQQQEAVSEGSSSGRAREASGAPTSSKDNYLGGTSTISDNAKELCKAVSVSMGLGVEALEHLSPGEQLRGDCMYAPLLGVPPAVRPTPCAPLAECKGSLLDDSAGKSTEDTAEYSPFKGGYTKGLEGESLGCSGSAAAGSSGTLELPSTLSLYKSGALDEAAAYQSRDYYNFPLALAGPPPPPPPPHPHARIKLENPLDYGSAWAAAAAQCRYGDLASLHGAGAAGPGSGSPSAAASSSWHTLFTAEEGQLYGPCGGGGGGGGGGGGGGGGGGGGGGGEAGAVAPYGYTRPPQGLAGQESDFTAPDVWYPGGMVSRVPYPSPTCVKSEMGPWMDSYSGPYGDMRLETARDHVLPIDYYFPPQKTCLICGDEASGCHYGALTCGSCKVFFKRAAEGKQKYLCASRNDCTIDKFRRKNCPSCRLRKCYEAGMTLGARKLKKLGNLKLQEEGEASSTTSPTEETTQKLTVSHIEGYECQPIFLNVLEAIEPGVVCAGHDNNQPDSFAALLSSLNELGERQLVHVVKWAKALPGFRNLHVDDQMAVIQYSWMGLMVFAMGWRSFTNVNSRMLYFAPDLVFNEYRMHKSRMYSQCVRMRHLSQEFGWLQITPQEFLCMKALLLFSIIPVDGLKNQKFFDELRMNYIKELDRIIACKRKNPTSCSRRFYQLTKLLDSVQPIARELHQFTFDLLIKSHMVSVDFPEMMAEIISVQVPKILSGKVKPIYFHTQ
Procedure, shortened: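 Beta-lactamase FRET read (2 h RT incubation with LiveBLAzer B/G) following 16 h of compound plus R1881 treatment of AR-UAS-bla HEK293 cells, which had been pre-incubated 4 h at 37C.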

[7] = biological target: Androgen receptor (Homo sapiens) (UniProt P10275); assay: qHTS assay to identify small molecule agonists of the androgen receptor (AR) signaling pathway (AID 743036; active = well fitted activation curve with a large enough effect in the signal ratio in the repeat runs, with a control signal flat, not every such curve was filed as active; the % refers to the signal ratio)
Procedure, shortened: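 Agonist activity was scored by beta-lactamase reporter fluorescence in stably transfected HEK293 cells exposed to compounds for 16 h at 37C and 5% CO2. Substrate loading took 2 h at room temperature.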

[8] = biological target: Androgen receptor (Homo sapiens) (UniProt P10275); assay: qHTS assay to identify small molecule agonists of the androgen receptor (AR) signaling pathway using the MDA cell line (AID 743040; note: nearly all actives have a fitted effect of over 20% in size)
Procedure, shortened: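 MDA-kb2 breast carcinoma cells carrying MMTV-luciferase (responsive to AR and GR), plated 5 h then treated 16 h with compounds at 37C, 0% CO2. Read-out was ONE-Glo luminescence after 30 min at room temperature.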

[9] = qHTS assay to identify small molecule antagonists of the androgen receptor (AR) signaling pathway using the MDA cell line - cell viability counter screen (AID 743041; note: nearly all actives have a fitted effect of over 45% in size)
Procedure, shortened: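 MDA-kb2 AR-luc cells (MMTV-luciferase, AR/GR responsive) treated with compounds plus R1881 agonist for 16 h at 37C. CellTiter-Fluor added at 15.5 h; fluorescence read after 30 min in the same wells.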

[10] = biological target: Androgen receptor (Homo sapiens) (UniProt P10275); assay: qHTS assay to identify small molecule antagonists of the androgen receptor (AR) signaling pathway using the MDA cell line (AID 743042; note: nearly all actives have a fitted effect of over 55% in size; note: potency is the fitted concentration of half-maximal effect)
Procedure, shortened: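 MDA-kb2 breast carcinoma cells carrying MMTV-luciferase (AR/GR responsive) were co-treated with compounds and the agonist R1881 for 16 h at 37C. Inhibition read as ONE-Glo luminescence; CellTiter-Fluor fluorescence measured in parallel for cytotoxicity.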

Row | Compound | Potency [1] | Potency [2] | Potency [3] | Potency [4] | Potency [5] | Potency [6] | outcome [7] | Potency [8] | Potency [9] | Potency [10]
1 | Cc1cccc([N+](=O)[O-])c1C | inactive | inactive | inactive | inactive | inactive | inactive | inactive | inactive | inactive | inactive
2 | O=c1oc(=O)c2cc3c(=O)oc(=O)c3cc12 | inactive | inactive | inactive | inactive | inactive | – | – | – | inactive | –
3 | Clc1nc(Cl)c(Cl)c(Cl)c1Cl | inactive | inactive | inactive | inactive | inactive | – | – | – | inactive | –
4 | CC(C)=CCCC(C)CCO (stereo unspecified) | inactive | 61.1 µM (active) | inactive and 30.6 µM (active) | inactive and 27.3 µM (active) | inactive | – | – | – | inactive | –
5 | C[C@]12CCC(=O)C=C1CC[C@@H]1[C@@H]2C(=O)C[C@@]2(C)[C@H]1CC[C@]2(O)C(=O)CO | inactive | inactive and 61.1 µM (active) | inactive and 61.1 µM (active) | inactive and 68.6 µM (active) | inactive | – | – | – | inactive | –
6 | CC(C)OC=O | inactive | inactive | 72.9 µM (active) and inactive | inactive | inactive | – | – | – | inactive | –
7 | O=Cc1ccccc1O | inactive | inactive | inactive | inactive | inactive | – | – | – | inactive | –
8 | c1ccc2sc(SSN3CCOCC3)nc2c1 | inactive | 2.43 µM (active) | – | 13.7 µM (active) and 2.17 µM (active) | 4.36 µM (active) | – | – | – | – | –
9 | OCCO | inactive | inactive | inactive | inactive | inactive | inactive | inactive | inactive | inactive | inactive
10 | CCCCC(CC)COC(=O)c1ccc(N(C)C)cc1 (stereo unspecified) | inactive | inactive | inactive and 54.5 µM (active) | inactive and 43.3 µM (active) | inactive | – | – | – | inactive | –
11 | CCCCCCCCCCCO | inactive | inactive and 48.6 µM (active) | inactive and 54.5 µM (active) | inactive and 61.1 µM (active) | inactive | – | – | – | inactive | –
12 | O=C(c1ccccc1)c1ccccc1O | inactive | inactive | inactive | inactive | inactive | inactive | inactive | inactive | inactive | inactive
13 | O=C(COc1ccc(Cl)cc1)N1CCN(Cc2ccc3c(c2)OCO3)CC1 | inactive | 29.8 µM (active) | 16.8 µM (active) and 54.5 µM (active) | 48.6 µM (active) | inactive | – | – | – | inactive | –
14 | CC(C)Oc1ccc2c(=O)c(-c3ccccc3)coc2c1 | inactive | 6.68 µM (active) | 4.22 µM (active) | 9.44 µM (active) | inactive | – | – | – | inactive | –
15 | c1cc(-c2ccncc2)ccn1 | inactive | inactive | inactive | inactive | inactive | – | – | – | inactive | –
16 | CC(C)OC(=O)C(C)(C)Oc1ccc(C(=O)c2ccc(Cl)cc2)cc1 | inactive | 29.8 µM (active) and 12.2 µM (active) | 24.3 µM (active) | 15.4 µM (active) | inactive and 43.6 µM (active) | inactive | inactive | inactive | – | inactive and 48.6 µM (active)
17 | NC=O | inactive | inactive | inactive | inactive | inactive | – | – | – | inactive | –
18 | COc1ccc(C(=O)CC(=O)c2ccc(C(C)(C)C)cc2)cc1 | inactive | inactive | inactive | inactive | inactive | – | – | – | inactive | –
